Of roughly 8,800 targets only a part is listed; those with a hit were picked by preference. About 0.5% of all pairs of compound and target were hits. Values without a mark were called inactive.
Tests used:
Test in all cases: log2 fold change, soluble protein after heating vs DMSO (PISA); higher = thermal stabilisation; K562 lysate, 10 uM; active = over 0.2 and 3.5 SD of the protein, either way, in both replicates (recomputed)
alvocidib = compound: CN1CC[C@H](c2c(O)cc(O)c3c(=O)cc(-c4ccccc4Cl)oc23)[C@H](O)C1 [alvocidib]
Summary of the method: (§1)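 K562 pellets were dounce-homogenised in PBS pH 7.4 containing 1 mM MgCl2, and the crude extract, at 1 mg/mL protein, was exposed to 10 μM compound for 30 min. Aliquots were heated for 3 min across 48°C-58°C, pooled, brought to 0.5% NP-40 at 4°C and spun at 21,000xg for 90 min, with the supernatant taken as soluble protein. TMTpro 16plex LC-MS/MS with equalised channel sums quantified that protein. Values are log-two fold changes in thermal stability relative to solvent controls, taken from duplicates.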

Tubastatin A = compound: CN1CCc2c(c3ccccc3n2Cc2ccc(C(=O)NO)cc2)C1 [Tubastatin A]
Summary of the method: as §1

[1] = compound: CNC(=O)C1=CC=CC=C1NC2=NC(=NC=C2Cl)NC3=C(C=C(C=C3)N4CCOCC4)OC
Summary of the method: as §1

defactinib = compound: CNC(=O)c1ccc(Nc2ncc(C(F)(F)F)c(NCc3nccnc3N(C)S(C)(=O)=O)n2)cc1 [defactinib]
Summary of the method: as §1

[2] = compound: CNc1nc(-c2ccc3c(N)n[nH]c3c2)cc(N2C[C@@H](C(=O)NC3CCCCC3)CC[C@H]2C)n1
Summary of the method: as §1

encorafenib = compound: COC(=O)N[C@@H](C)CNc1nccc(-c2cn(C(C)C)nc2-c2cc(Cl)cc(NS(C)(=O)=O)c2F)n1 [encorafenib]
Summary of the method: as §1

[3] = compound: COC(=O)[C@H](CCSC)NC(=O)C1=C(C=C(C=C1)NC[C@H](CS)N)C2=CC=CC=C2
Summary of the method: as §1

alisertib = compound: COc1cc(Nc2ncc3c(n2)-c2ccc(Cl)cc2C(c2c(F)cccc2OC)=NC3)ccc1C(=O)O [alisertib]
Summary of the method: as §1

[4] = compound: COc1cc2nc(-c3cc(F)ccc3O)nc(N[C@@H]3CNC[C@H]3C(C)(C)O)c2cc1OC
Summary of the method: as §1

gefitinib = compound: COc1cc2ncnc(Nc3ccc(F)c(Cl)c3)c2cc1OCCCN1CCOCC1 [gefitinib]
Summary of the method: as §1

lapatinib = compound: CS(=O)(=O)CCNCc1ccc(-c2ccc3ncnc(Nc4ccc(OCc5cccc(F)c5)c(Cl)c4)c3c2)o1 [lapatinib]
Summary of the method: as §1

pictilisib = compound: CS(=O)(=O)N1CCN(Cc2cc3nc(-c4cccc5[nH]ncc45)nc(N4CCOCC4)c3s2)CC1 [pictilisib]
Summary of the method: as §1

crizotinib = compound: C[C@@H](Oc1cc(-c2cnn(C3CCNCC3)c2)cnc1N)c1c(Cl)ccc(F)c1Cl [crizotinib]
Summary of the method: as §1

[5] = compound: C[C@H](C1=CC=C(C=C1)C(=O)NC2=C3C=CNC3=NC=C2)N
Summary of the method: as §1

duvelisib = compound: C[C@H](Nc1ncnc2nc[nH]c12)c1cc2cccc(Cl)c2c(=O)n1-c1ccccc1 [duvelisib]
Summary of the method: as §1

gandotinib = compound: Cc1cc(Nc2cc(CN3CCOCC3)c3nc(C)c(Cc4ccc(Cl)cc4F)n3n2)n[nH]1 [gandotinib]
Summary of the method: as §1

tozasertib = compound: Cc1cc(Nc2cc(N3CCN(C)CC3)nc(Sc3ccc(NC(=O)C4CC4)cc3)n2)n[nH]1 [tozasertib]
Summary of the method: as §1

doramapimod = compound: Cc1ccc(-n2nc(C(C)(C)C)cc2NC(=O)Nc2ccc(OCCN3CCOCC3)c3ccccc23)cc1 [doramapimod]
Summary of the method: as §1

bafetinib = compound: Cc1ccc(NC(=O)c2ccc(CN3CC[C@H](N(C)C)C3)c(C(F)(F)F)c2)cc1Nc1nccc(-c2cncnc2)n1 [bafetinib]
Summary of the method: as §1

[6] = compound: Cc1cccc(CC(=O)N2CCc3c2ccc(-c2cn(C)c4ncnc(N)c24)c3F)n1
Summary of the method: as §1

Sequence of UniProt Q8IYU8 (Q8IYU8 whole entry, looked up): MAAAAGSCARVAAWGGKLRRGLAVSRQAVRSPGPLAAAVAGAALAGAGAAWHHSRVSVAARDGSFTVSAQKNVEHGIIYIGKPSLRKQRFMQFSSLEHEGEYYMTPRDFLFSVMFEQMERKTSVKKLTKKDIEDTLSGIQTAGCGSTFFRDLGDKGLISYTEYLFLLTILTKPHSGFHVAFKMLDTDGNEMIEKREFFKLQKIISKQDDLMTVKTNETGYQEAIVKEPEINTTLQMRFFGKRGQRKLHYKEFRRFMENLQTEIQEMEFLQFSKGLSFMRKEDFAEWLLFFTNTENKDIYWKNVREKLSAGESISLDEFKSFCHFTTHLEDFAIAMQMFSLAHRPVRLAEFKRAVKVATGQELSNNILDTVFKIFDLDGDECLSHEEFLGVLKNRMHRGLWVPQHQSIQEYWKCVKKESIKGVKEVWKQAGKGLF
Sequence of UniProt P53671 (P53671 whole entry, looked up): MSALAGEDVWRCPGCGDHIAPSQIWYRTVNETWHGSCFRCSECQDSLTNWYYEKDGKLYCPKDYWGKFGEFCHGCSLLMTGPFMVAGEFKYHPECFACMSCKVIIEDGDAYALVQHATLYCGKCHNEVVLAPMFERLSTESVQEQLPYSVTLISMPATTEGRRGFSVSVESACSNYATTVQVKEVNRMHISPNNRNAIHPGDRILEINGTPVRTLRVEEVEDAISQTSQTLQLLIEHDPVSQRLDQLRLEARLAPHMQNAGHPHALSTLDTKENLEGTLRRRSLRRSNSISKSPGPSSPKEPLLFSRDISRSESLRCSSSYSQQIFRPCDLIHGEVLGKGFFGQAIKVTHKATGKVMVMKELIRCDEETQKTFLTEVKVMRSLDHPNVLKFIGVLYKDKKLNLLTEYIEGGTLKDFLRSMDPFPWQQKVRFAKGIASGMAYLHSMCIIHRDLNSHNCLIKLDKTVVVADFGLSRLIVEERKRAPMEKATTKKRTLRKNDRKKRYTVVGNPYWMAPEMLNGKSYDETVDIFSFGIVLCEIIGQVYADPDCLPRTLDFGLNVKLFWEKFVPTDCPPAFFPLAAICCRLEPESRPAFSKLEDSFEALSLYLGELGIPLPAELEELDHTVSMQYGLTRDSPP
Sequence of UniProt P28838 (P28838 whole entry, looked up): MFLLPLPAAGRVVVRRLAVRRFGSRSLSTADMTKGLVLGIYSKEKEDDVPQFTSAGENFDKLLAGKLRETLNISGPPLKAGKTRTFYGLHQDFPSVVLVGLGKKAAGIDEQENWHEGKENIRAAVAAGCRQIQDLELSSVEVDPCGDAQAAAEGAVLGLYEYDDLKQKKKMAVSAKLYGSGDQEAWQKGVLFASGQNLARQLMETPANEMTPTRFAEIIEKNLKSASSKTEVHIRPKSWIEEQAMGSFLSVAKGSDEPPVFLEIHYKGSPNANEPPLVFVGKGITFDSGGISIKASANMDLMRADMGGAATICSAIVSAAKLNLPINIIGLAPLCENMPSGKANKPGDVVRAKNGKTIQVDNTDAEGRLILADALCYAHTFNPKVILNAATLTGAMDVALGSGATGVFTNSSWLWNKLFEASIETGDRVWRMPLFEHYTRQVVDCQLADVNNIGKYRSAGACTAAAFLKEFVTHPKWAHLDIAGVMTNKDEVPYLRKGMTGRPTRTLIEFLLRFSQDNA
Sequence of UniProt Q8NF37 (Q8NF37 whole entry, looked up): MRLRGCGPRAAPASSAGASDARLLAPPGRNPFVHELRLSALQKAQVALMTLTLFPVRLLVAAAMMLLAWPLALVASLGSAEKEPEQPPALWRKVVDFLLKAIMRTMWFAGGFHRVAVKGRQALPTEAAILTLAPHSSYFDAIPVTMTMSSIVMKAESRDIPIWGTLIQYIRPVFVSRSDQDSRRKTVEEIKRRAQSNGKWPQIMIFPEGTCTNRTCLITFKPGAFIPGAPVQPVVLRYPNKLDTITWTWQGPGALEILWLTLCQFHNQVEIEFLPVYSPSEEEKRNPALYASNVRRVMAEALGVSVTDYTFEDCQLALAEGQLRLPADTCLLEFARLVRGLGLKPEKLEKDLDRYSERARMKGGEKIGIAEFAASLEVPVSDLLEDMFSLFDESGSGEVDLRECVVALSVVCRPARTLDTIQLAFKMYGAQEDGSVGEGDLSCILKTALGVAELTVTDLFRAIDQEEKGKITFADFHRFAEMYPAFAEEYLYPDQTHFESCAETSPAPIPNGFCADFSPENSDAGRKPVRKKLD
Sequence of UniProt P45985 (P45985 whole entry, looked up): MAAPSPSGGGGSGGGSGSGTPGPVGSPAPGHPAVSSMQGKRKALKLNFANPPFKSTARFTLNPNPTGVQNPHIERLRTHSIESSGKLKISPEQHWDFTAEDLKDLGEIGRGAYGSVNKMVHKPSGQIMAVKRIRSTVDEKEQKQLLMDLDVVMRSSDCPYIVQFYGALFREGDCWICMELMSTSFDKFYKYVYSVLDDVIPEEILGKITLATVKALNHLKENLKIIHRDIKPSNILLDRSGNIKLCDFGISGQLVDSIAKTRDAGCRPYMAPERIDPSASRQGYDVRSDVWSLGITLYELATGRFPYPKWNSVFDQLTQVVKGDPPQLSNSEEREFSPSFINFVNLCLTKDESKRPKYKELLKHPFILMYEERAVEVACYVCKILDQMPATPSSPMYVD
Sequence of UniProt Q9Y6X9 (Q9Y6X9 whole entry, looked up): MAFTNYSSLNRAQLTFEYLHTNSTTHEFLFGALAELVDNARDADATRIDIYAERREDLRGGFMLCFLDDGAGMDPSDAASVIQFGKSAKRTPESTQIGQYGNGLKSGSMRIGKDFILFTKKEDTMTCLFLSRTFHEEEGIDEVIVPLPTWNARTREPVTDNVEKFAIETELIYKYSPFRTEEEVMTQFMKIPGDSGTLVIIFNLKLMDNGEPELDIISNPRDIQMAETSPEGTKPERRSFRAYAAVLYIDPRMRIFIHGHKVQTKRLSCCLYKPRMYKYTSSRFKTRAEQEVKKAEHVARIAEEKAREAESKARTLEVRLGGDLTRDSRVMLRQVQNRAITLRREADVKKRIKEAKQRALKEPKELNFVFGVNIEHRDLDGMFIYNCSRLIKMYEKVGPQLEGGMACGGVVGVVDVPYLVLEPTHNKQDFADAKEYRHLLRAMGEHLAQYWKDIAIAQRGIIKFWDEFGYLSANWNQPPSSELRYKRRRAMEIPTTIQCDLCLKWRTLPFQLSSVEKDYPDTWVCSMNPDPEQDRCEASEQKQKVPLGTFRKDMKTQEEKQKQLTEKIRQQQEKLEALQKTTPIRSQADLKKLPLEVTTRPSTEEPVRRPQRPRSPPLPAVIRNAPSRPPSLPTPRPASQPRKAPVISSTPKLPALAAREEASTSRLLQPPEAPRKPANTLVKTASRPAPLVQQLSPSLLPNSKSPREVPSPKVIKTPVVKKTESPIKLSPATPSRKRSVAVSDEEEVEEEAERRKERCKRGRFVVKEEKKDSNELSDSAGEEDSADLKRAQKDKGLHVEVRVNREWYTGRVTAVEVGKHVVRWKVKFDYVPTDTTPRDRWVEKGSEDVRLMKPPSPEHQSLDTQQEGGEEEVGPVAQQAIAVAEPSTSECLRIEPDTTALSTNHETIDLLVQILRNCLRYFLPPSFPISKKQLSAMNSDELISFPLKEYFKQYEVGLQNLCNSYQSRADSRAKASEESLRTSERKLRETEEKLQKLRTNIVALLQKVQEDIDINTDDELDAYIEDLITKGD
Sequence of UniProt Q8WV92 (Q8WV92 whole entry, looked up): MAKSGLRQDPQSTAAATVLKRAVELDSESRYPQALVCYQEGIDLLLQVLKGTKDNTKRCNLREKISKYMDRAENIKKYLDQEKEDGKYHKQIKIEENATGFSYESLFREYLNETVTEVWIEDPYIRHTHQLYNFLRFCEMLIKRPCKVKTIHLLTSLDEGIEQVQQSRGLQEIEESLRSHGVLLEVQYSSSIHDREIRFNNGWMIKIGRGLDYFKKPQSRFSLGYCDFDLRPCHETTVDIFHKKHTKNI
Sequence of UniProt Q9UI95 (Q9UI95 whole entry, looked up): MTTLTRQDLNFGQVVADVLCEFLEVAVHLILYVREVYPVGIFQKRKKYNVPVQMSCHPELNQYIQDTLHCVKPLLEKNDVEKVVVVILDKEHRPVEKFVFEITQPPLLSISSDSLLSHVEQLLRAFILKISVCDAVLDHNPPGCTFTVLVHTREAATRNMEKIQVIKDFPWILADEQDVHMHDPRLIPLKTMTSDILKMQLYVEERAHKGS
Sequence of UniProt Q9Y4W2 (Q9Y4W2 whole entry, looked up): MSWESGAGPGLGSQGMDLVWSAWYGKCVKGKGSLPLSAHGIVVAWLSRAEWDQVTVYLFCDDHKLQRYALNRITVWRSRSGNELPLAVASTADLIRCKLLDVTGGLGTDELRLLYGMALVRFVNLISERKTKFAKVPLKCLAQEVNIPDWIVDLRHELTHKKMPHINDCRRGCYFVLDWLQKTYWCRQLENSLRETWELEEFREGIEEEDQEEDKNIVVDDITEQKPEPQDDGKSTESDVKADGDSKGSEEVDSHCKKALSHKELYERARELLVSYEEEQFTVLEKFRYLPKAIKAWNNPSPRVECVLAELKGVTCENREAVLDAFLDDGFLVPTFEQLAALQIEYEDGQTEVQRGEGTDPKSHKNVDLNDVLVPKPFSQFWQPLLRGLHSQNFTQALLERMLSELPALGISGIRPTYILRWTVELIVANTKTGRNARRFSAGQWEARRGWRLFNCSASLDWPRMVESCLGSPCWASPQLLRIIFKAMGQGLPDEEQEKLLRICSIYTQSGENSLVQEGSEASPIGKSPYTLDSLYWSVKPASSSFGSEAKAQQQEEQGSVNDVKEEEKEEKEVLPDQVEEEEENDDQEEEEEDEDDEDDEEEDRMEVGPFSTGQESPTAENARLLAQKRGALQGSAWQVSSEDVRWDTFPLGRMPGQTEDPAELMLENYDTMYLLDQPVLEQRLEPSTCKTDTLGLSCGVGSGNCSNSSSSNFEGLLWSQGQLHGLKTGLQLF
Sequence of UniProt Q9BTT4 (Q9BTT4 whole entry, looked up): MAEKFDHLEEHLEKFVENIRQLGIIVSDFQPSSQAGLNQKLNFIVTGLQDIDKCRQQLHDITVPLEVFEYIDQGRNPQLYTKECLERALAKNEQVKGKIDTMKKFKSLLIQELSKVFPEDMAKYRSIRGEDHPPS

Row | Target | log2 fold change (alvocidib) | log2 fold change (Tubastatin A) | log2 fold change [1] | log2 fold change (defactinib) | log2 fold change [2] | log2 fold change (encorafenib) | log2 fold change [3] | log2 fold change (alisertib) | log2 fold change [4] | log2 fold change (gefitinib) | log2 fold change (lapatinib) | log2 fold change (pictilisib) | log2 fold change (crizotinib) | log2 fold change [5] | log2 fold change (duvelisib) | log2 fold change (gandotinib) | log2 fold change (tozasertib) | log2 fold change (doramapimod) | log2 fold change (bafetinib) | log2 fold change [6]
1 | MAD2L2 (UniProt Q9UI95) | -0.026 | 0.051 | 0.033 | 0.06 | 0.064 | -0.069 | 0.022 | 0.04 | 0.135 | -0.006 | -0.003 | 0.058 | -0.142 | -0.008 | -0.001 | -0.127 | 0.042 | 0.022 | -0.11 | 0.073
2 | LAP3 (UniProt P28838) | -0.249 | 0.082 | 0.069 | -0.063 | 0.191 | 0.006 | 0.004 | -0.02 | 0.038 | -0.004 | -0.021 | 0.003 | -0.102 | -0.531 (active) | 0.034 | 0.385 (active) | -0.126 | 0.02 | 0.014 | 0.331 (active)
3 | MRPL15 (UniProt Q9P015) | -0.122 | 0.022 | -0.014 | -0.011 | 0.088 | 0.053 | -0.013 | 0.006 | -0.014 | -0.027 | -0.021 | 0.036 | -0.045 | -0.421 (active) | -0.013 | 0.134 | 0 | 0.079 | -0.063 | 0.241
4 | LPCAT1 (UniProt Q8NF37) | -0.117 | 0.117 | 0.067 | 0.045 | 0.097 | 0.037 | -0.063 | 0.07 | -0.01 | -0.009 | 0.005 | -0.034 | -0.031 | -0.209 | -0.107 | 0.115 | 0.006 | -0.048 | -0.072 | 0.078
5 | LIMK2 isoform 3 (UniProt P53671) | -0.002 | 0.02 | 0.068 | -0.026 | 0.102 | 0.204 | -0.189 | 0.031 | 0.033 | -0.141 | 0.029 | 0.112 | -0.138 | 0.626 (active) | -0.035 | -0.144 | 0.01 | 0.109 | -0.108 | -0.037
6 | MAST4 (UniProt O15021) | 0.042 | -0.11 | 0.394 | 0.282 | -0.173 | -0.036 | 0.006 | -0.043 | 0.032 | -0.066 | -0.12 | 0.122 | 0.079 | -0.065 | -0.089 | 0.374 | 0.274 | -0.121 | -0.103 | 0.017
7 | MAP2K4 isoform 2 (UniProt P45985) | 0.137 | -0.08 | 0.081 | 0.013 | 0.061 | 0.122 | 0.087 | -0.069 | -0.022 | -0.032 | -0.036 | -0.077 | -0.086 | 0.619 (active) | -0.012 | -0.031 | -0.087 | -0.032 | -0.05 | -0.059
8 | MED10 (UniProt Q9BTT4) | 0.038 | 0.041 | 0.042 | 0.068 | 0.045 | 0.11 | -0.185 | 0.082 | -0.03 | -0.045 | 0.107 | 0.232 | 0.016 | -0.024 | 0.016 | 0.04 | -0.057 | 0.014 | 0.187 | 0.055
9 | MORC2 (UniProt Q9Y6X9) | 0.018 | -0.095 | 0 | 0.013 | -0.012 | 0.02 | 0.025 | 0.001 | -0.008 | -0.02 | 0.016 | 0.015 | -0.012 | -0.049 | 0.04 | -0.032 | 0.008 | 0.012 | -0.032 | 0.043
10 | MICU2 (UniProt Q8IYU8) | 0.03 | -0.039 | 0.01 | 0.003 | 0.009 | 0.015 | -0.091 | 0.039 | -0.128 | -0.054 | -0.057 | 0.036 | -0.043 | 0.026 | 0.015 | -0.264 (active) | 0.083 | 0.029 | -0.056 | 0.029
11 | LBR (UniProt Q14739) | 0.072 | 0.025 | -0.063 | 0.04 | -0.002 | -0.021 | 0.027 | 0.071 | 0.001 | -0.094 | -0.071 | -0.068 | 0.063 | 0.159 | -0.039 | -0.285 (active) | -0.003 | -0.06 | -0.114 | -0.096
12 | KMT2A isoform 3 (UniProt Q03164) | -0.073 | 0.011 | -0.07 | -0.054 | -0.069 | -0.118 | -0.037 | -0.371 | 0.061 | -0.172 | -0.07 | -0.102 | -0.033 | 0.091 | 0.013 | 0.013 | 0.148 | 0.026 | -0.41 | 0.069
13 | KLHL36 (UniProt Q8N4N3) | 0.046 | 0.04 | -0.032 | 0.039 | 0.017 | 0.031 | -0.078 | 0.032 | -0.009 | -0.074 | -0.045 | -0.006 | 0.021 | -0.075 | -0.02 | -0.013 | 0.014 | -0.129 | 0.022 | -0.052
14 | KPNA2 (UniProt P52292) | 0.018 | -0.083 | -0.012 | 0.012 | -0.013 | -0.005 | 0.122 | 0.008 | -0.017 | 0.003 | -0.016 | 0.024 | -0.063 | -0.001 | 0.011 | -0.066 | 0.017 | 0.003 | -0.028 | 0.05
15 | LAS1L (UniProt Q9Y4W2) | -0.015 | -0.127 | -0.024 | -0.02 | 0.016 | -0.04 | 0.06 | -0.011 | 0.01 | -0.013 | -0.004 | -0.033 | -0.05 | -0.051 | -0.003 | 0.017 | 0.043 | 0.011 | -0.004 | 0.233 (active)
16 | MITD1 (UniProt Q8WV92) | 0.021 | 0.046 | 0.044 | -0.038 | -0.026 | -0.04 | 0.143 | 0.041 | 0.018 | 0.022 | 0.003 | -0.032 | 0.046 | 0.086 | 0.055 | 0.025 | -0.015 | -0.049 | -0.118 | -0.085

— the supplement of paper PMC10849652
